# Records with an inconclusive call do not appear. A call without a number means that no potency is given here. Active and inactive are the calls of the source. Calls follow the shape of the dose curve; as a rule, active = well fitted curve in the direction sought with a large enough effect; inconclusive = small, poorly fitted or top-dose-only effect, or another doubt; inactive = no such curve, though single readings can be large; an effect the other way counts as inactive or inconclusive.
# Tested on: not listed separately
# Assay: Cytometry Cell-Based qHTS for Inhibitors of the mTORC1 Signaling Pathway in MEF cells (AID 2668);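 also: Tsc2-/- p53-/- mouse embryonic fibroblasts stably re-expressing wild-type Tsc2; percent cells positive for phospho-rpS6 Ser235/236 relative to propidium iodide stain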
# Details: mTORC1 pathway readout; series mostly up to 38.3 µM
# How it was run: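 WT MEFs (Tsc2-/-, p53-/- stably re-expressing WT Tsc2) in DMEM + 10% FBS received compounds 24 hrs after plating, for 24 hrs at 37 degree Celsius. Fixed cells stained with Alexa-488 anti-phospho-rpS6 Ser235/236 and propidium iodide; laser-scanning cytometry read-out.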
row,Structure (SMILES),Potency
1,c1ccc(-c2ccccn2)nc1,inactive
2,O=c1[nH]c2cc([N+](=O)[O-])c([N+](=O)[O-])cc2[nH]c1=O,inactive
3,Brc1c(Br)c(Br)c2n[nH]nc2c1Br,inactive
4,C[N+](C)(CCCCCC[N+](C)(C)CCCN1C(=O)c2cccc3cccc(c23)C1=O)CCCN1C(=O)c2cccc3cccc(c23)C1=O,inactive
5,O=C(O)CC1CCCc2ccccc2C1O (configuration not stated),inactive
6,O=C(O)CNC(=O)C(CS)Cc1ccccc1 (configuration not stated),inactive
7,NCCCCCCCCCCN,inactive
8,NCCSSCCN,inactive
9,CN1C2CCC1CC(OC(=O)C(O)c1ccccc1)C2 (configuration not stated),inactive
10,Cn1c(=O)c2[nH]c(-c3ccccc3)nc2n(C)c1=O,inactive
11,CC1CN(S(=O)(=O)c2cccc3cnccc23)CCN1 (configuration not stated),inactive
12,O=C(O)[C@@H]1C[C@@H](C(=O)O)N1,inactive
13,CCCCCCCCCCCCCCCC(=O)NCC(COP(=O)([O-])OCC[N+](C)(C)C)OCC (configuration not stated),inactive
14,CC(=O)N[C@H](C(=O)O)C(C)(C)SN=O,inactive
15,NC(=O)C(=O)O,inactive
16,COc1cc(C(O)CO)ccc1OS(=O)(=O)O (configuration not stated),inactive
17,CN(C)c1nc(N)c(C(=O)N=C(N)N)nc1Cl,inactive
18,OCC1O[C@H](O)C(Cl)C(O)C1O (some centres not stated),inactive

# Tested on: not listed separately
# Assay: Validation screen for small molecules that induce DNA re-replication in MCF 10A normal breast cells (AID 463097); also: nearly all actives have a fitted effect of over 60% in size
# Details: MCF 10A cells, DNA re-replication phenotype imaging; series mostly up to 46.1 µM
# How it was run: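 Readout: Hoechst nuclear fluorescence intensity, 405 ex / 500-530 em, by scanning plate imager; re-replication scored as increase in nuclei with elevated DNA content. Cells exposed to compound 48 hr, 37 C, 5% CO2 beforehand.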
row,Structure (SMILES),Potency
1,C=CC(N)CCC(=O)O (configuration not stated),inactive
2,O=C(O)c1cc(=O)c2c(Cl)cc(Cl)cc2[nH]1,inactive
3,c1ccc(-c2ccccn2)nc1,inactive
4,CN1CCC[C@H]1c1cccnc1,inactive
5,O=c1[nH]c2cc([N+](=O)[O-])c([N+](=O)[O-])cc2[nH]c1=O,inactive
6,CO/N=C(\C(=O)N[C@@H]1C(=O)N2C(C(=O)O)=C(COC(C)=O)CS[C@H]12)c1csc(N)n1 (stereo in doubt),inactive
7,Cc1ccc(C(=O)O[C@H](C(=O)O)[C@@H](OC(=O)c2ccc(C)cc2)C(=O)O)cc1 (tested in a mixture with another compound),inactive
8,C[N+](C)(CCCCCC[N+](C)(C)CCCN1C(=O)c2cccc3cccc(c23)C1=O)CCCN1C(=O)c2cccc3cccc(c23)C1=O,inactive
9,CC1(C)CCC=[N+]1[O-],inactive
10,NCCCCC(=O)O,inactive
11,O=C(O)CC1CCCc2ccccc2C1O (configuration not stated),inactive
12,O=C(O)CNC(=O)C(CS)Cc1ccccc1 (configuration not stated),inactive
13,NCCCCCCCCCCN,inactive
14,NCCSSCCN,inactive
15,CN1C2CCC1CC(OC(=O)C(O)c1ccccc1)C2 (configuration not stated),inactive
16,Cn1c(=O)c2[nH]c(-c3ccccc3)nc2n(C)c1=O,inactive
17,CC1CN(S(=O)(=O)c2cccc3cnccc23)CCN1 (configuration not stated),inactive
18,N=C(N)SCCc1ccc(CCSC(=N)N)cc1,inactive
19,CN[C@H](CC(C)C)C(=O)N[C@H]1C(=O)N[C@@H](CC(N)=O)C(=O)N[C@H]2C(=O)N[C@H]3C(=O)N[C@H](C(=O)N[C@H](C(=O)O)c4cc(O)cc(O)c4-c4cc3ccc4O)[C@H](O)c3ccc(c(Cl)c3)Oc3cc2cc(c3O[C@@H]2O[C@H](CO)[C@@H](O)[C@H](O)[C@H]2O[C@H]2C[C@](C)(N)[C@H](O)[C@H](C)O2)Oc2ccc(cc2Cl)[C@H]1O,inactive
20,O=C(O)[C@@H]1C[C@@H](C(=O)O)N1,inactive
21,C=C/C(C)=C/[C@@]1(C)SC(=O)C(C)=C1O,inactive
22,CC(=O)N[C@H](C(=O)O)C(C)(C)SN=O,inactive
23,NC(=O)C(=O)O,inactive
24,O=C(O)c1cc(=O)c2ccccc2[nH]1,inactive
25,COc1cc(C(O)CO)ccc1OS(=O)(=O)O (configuration not stated),inactive
26,CN(C)c1nc(N)c(C(=O)N=C(N)N)nc1Cl,inactive
27,OCC1O[C@H](O)C(Cl)C(O)C1O (some centres not stated),inactive
28,CC(=O)SCC[N+](C)(C)C,inactive
29,CC(C)(C)NCC(O)COc1nsnc1N1CCOCC1 (configuration not stated),inactive

# Target: Ubiquitin carboxyl-terminal hydrolase 2 (Homo sapiens) (UniProt O75604)
# Assay: qHTS Validation Assay for Inhibitors of Ubiquitin-specific Protease USP2a Using CHOP2 as the Reporter (AID 463106)
# Details: USP2a cleavage of CHOP2 reporter, enzymatic; series mostly up to 38.3 µM
# How it was run: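 10nM USP2 core + cpd, 30min RT; add 25nM Ub-CHOP2/25nM substrate; 60min RT; FI 485/531nm. Buffer Tris pH 8.0, CaCl2, BME, CHAPS. Norm. to NEM = 100% inhibition; time-zero read flags fluorescent artifacts.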
# Ubiquitin carboxyl-terminal hydrolase 2 (Homo sapiens), sequence (O75604 whole entry, looked up): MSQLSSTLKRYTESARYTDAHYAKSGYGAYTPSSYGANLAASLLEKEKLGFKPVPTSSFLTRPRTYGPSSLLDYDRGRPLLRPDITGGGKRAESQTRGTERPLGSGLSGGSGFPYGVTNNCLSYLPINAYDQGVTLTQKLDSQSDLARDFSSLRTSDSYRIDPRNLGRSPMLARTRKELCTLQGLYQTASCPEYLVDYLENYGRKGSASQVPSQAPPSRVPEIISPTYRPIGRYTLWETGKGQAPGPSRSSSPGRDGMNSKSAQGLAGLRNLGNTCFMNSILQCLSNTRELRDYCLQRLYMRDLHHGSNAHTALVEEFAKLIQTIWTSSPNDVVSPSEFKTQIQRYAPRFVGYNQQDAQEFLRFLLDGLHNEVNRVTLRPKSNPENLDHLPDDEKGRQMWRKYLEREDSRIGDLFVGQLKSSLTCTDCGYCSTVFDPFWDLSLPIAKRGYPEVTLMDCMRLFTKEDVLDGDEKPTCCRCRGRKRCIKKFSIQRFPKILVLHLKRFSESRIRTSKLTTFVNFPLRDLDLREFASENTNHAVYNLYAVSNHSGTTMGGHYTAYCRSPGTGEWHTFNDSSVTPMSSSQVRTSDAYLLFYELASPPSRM
row,Structure (SMILES),Potency
1,C=CC(N)CCC(=O)O (configuration not stated),inactive
2,O=C(O)c1cc(=O)c2c(Cl)cc(Cl)cc2[nH]1,inactive
3,c1ccc(-c2ccccn2)nc1,inactive
4,CN1CCC[C@H]1c1cccnc1,inactive
5,O=c1[nH]c2cc([N+](=O)[O-])c([N+](=O)[O-])cc2[nH]c1=O,inactive
6,Cc1ccc(C(=O)O[C@H](C(=O)O)[C@@H](OC(=O)c2ccc(C)cc2)C(=O)O)cc1 (tested in a mixture with another compound),inactive
7,Brc1c(Br)c(Br)c2n[nH]nc2c1Br,inactive
8,C[N+](C)(CCCCCC[N+](C)(C)CCCN1C(=O)c2cccc3cccc(c23)C1=O)CCCN1C(=O)c2cccc3cccc(c23)C1=O,inactive
9,CC1(C)CCC=[N+]1[O-],inactive
10,NCCCCC(=O)O,inactive
11,S=C(S)OC1CC2CC1C1CCCC21 (configuration not stated),inactive
12,O=C(O)CC1CCCc2ccccc2C1O (configuration not stated),inactive
13,O=C(O)CNC(=O)C(CS)Cc1ccccc1 (configuration not stated),inactive
14,NCCCCCCCCCCN,inactive
15,NCCSSCCN,inactive
16,CN1C2CCC1CC(OC(=O)C(O)c1ccccc1)C2 (configuration not stated),inactive
17,Cn1c(=O)c2[nH]c(-c3ccccc3)nc2n(C)c1=O,inactive
18,CC1CN(S(=O)(=O)c2cccc3cnccc23)CCN1 (configuration not stated),inactive
19,N=C(N)SCCc1ccc(CCSC(=N)N)cc1,inactive
20,O=C(O)[C@@H]1C[C@@H](C(=O)O)N1,inactive
21,CCCCCCCCCCCCCCCC(=O)NCC(COP(=O)([O-])OCC[N+](C)(C)C)OCC (configuration not stated),inactive
22,CC(=O)N[C@H](C(=O)O)C(C)(C)SN=O,inactive
23,NC(=O)C(=O)O,inactive
24,O=C(O)c1cc(=O)c2ccccc2[nH]1,inactive
25,COc1cc(C(O)CO)ccc1OS(=O)(=O)O (configuration not stated),inactive
26,CN(C)c1nc(N)c(C(=O)N=C(N)N)nc1Cl,inactive
27,C[C@@H](CN1CCC(Cc2ccccc2)CC1)[C@@H](O)c1ccc(O)cc1,inactive
28,OCC1O[C@H](O)C(Cl)C(O)C1O (some centres not stated),inactive
29,CC(=O)SCC[N+](C)(C)C,inactive
30,O=C1O/C(=C/Br)CCC1c1cccc2ccccc12 (configuration not stated),inactive

# Source: PubChem BioAssay (NCATS)
